# PubChem BioAssay (Tox21)
# Values without a mark were called inactive. Where a call stands in place of a potency, no number is given. Activity calls are given as the source filed them. Unless noted, calls follow the shape of the dose curve; as a rule, active = well fitted curve in the direction sought with a large enough effect in the repeat runs; inconclusive = weak or mixed curves; inactive = no such curve, though single readings can be large; an effect the other way counts as inactive or inconclusive.
# How the values were obtained:
# [1] = qHTS assay for small molecule agonists of the p53 signaling pathway (AID 651631; calls by dose curve; also: nearly all actives have a fitted effect of over 15% in size)
# Procedure, shortened: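 Readout was fluorescence from the LiveBLAzer FRET substrate, applied for 2 h at room temperature after 16 h compound exposure at 37 °C. Cells were the p53RE-bla HCT-116 line, with beta-lactamase driven by p53 response elements.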
# [2] = qHTS assay for small molecules that induce genotoxicity in human embryonic kidney cells expressing luciferase-tagged ATAD5 (AID 651632); also: nearly all actives have a fitted effect of over 15% in size
# Procedure, shortened: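 Luminescent reporter readout, HEK293T ATAD5-luc line: 16 hr drug exposure (37C, 5% CO2) followed by Amplite, 30 min RT.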
# [3] = qHTS assay for small molecule agonists of the p53 signaling pathway - cell viability (AID 651633; calls by dose curve; also: nearly all actives have a fitted effect of over 30% in size)
# Procedure, shortened: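 p53RE-bla cells, seeded at 4,000 per well and rested 5 h at 37 C/5% CO2, received compounds in DMSO for 16 h at 37 C. CellTiter-Glo was then added, and luminescence was read after 30 min at room temperature to gauge cytotoxicity.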
# [4] = qHTS assay for small molecules that induce genotoxicity in human embryonic kidney cells expressing luciferase-tagged ATAD5 - cell viability (AID 651634; calls by dose curve; also: nearly all actives have a fitted effect of over 25% in size)
# Procedure, shortened: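 Viability read: CellTiter-Fluor fluorescence, 30 min at 37C. Cells: HEK293T, luciferase-tagged ATAD5. Exposure: 15.5 hr, 37C, 5% CO2, compound or DMSO vehicle.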
# [5] = qHTS assay for small molecule disruptors of the mitochondrial membrane potential - cell viability (AID 720634; calls by dose curve;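 also: human HepG2 liver cancer cells; nearly all actives have a fitted effect of over 20% in size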)
# Procedure, shortened: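 HepG2, 1 hr compound, 37 C. ATP luminescence via CellTiter-Glo, 30 min RT, same well as m-MPI.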
# [6] = qHTS assay for small molecule disruptors of the mitochondrial membrane potential (AID 720635)
# Procedure, shortened: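 HepG2 cells (2,000/well) attached overnight at 37C, then took compound for 1 hr at 37C, 5% CO2. Mito-MPS dye was added for 30 min; fluorescence was read at 490/535 nm (monomers) and 540/590 nm (aggregates).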
# [7] = qHTS assay to test for compound auto fluorescence at 590 nm (red) in HepG2 cells (AID 720674)
# Procedure, shortened: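 Rose Bengal sodium served as the red fluorophore standard. HepG2 monolayers (overnight attachment, MEM with 10% FBS) were exposed to test compounds for 1 hr at 37 C and read at Ex 540/Em 590 nm.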
# [8] = qHTS assay to test for compound auto fluorescence at 535 nm (green) in HepG2 cells (AID 720675)
# [9] = qHTS assay to test for compound auto fluorescence at 460 nm (blue) in HEK293 cells (AID 720678)
# Procedure, shortened: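 Intrinsic compound fluorescence is recorded in live HEK293 cultures after overnight incubation at 37C, 5% CO2, using excitation 405 nm and emission 460 nm. Values are referenced to triamterene.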
# [10] = qHTS assay to test for compound auto fluorescence at 590 nm (red) in HEK293 cells (AID 720679)
# Procedure, shortened: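 Red autofluorescence, HEK293 cells: 2,000 cells/well; attach 4-5 hr 37C; add 23 nL cpd or DMSO; incubate o/n 37C 5% CO2; read Ex540/Em590; Rose Bengal sodium reference.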
# [11] = qHTS assay to test for compound auto fluorescence at 535 nm (green) in HEK293 cells (AID 720680)
# [12] = qHTS assay to test for compound auto fluorescence at 460 nm (blue) in HEK293 cell free culture (AID 720681)
# Procedure, shortened: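 Test compounds were pinned into cell-free culture medium (DMEM with 10% FBS) and fluorescence was read directly at Ex/Em 405/460 nm. Signals were expressed as fluorescence equivalents of triamterene, with DMSO vehicle as control.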
# [13] = qHTS assay to test for compound auto fluorescence at 590 nm (red) in HEK293 cell free culture (AID 720683)
# Procedure, shortened: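 Tox21 10K library compounds were pinned into cell-free DMEM with 10% FBS and fluorescence was read at excitation 540 nm. Activity is expressed as Rose Bengal sodium equivalency.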
# [14] = qHTS assay to test for compound auto fluorescence at 590 nm (red) in HepG2 cell free culture (AID 720684)
# Procedure, shortened: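 Measured in medium alone (MEM containing 10% FBS) following pintool addition of compound; emission at 590 nm with 540 nm excitation, referenced to Rose Bengal sodium.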
# [15] = qHTS assay to test for compound auto fluorescence at 460 nm (blue) in HepG2 cell free culture (AID 720685)
# Procedure, shortened: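 Compound (23 nL) or DMSO pinned into cell-free MEM with 10% FBS; blue fluorescence read at 405/460 nm excitation/emission, expressed as auto-fluorescence equivalency to triamterene.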
# [16] = qHTS assay to test for compound auto fluorescence at 535 nm (green) in HepG2 cell free culture (AID 720686)
# [17] = qHTS assay to test for compound auto fluorescence at 460 nm (blue) in HepG2 cells (AID 720687)
# Procedure, shortened: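 Cells (2,000/well in MEM with 10% FBS) attached overnight at 37 C, then were exposed to compound or DMSO for 1 hr at 37 C, 5% CO2. Fluorescence read at Ex/Em 405/460 nm, expressed as triamterene-equivalent signal.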
# [18] = qHTS assay to test for compound auto fluorescence at 535 nm (green) in HEK293 cell free culture (AID 720682)
# Procedure, shortened: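 Compounds were pin-transferred into cell-free DMEM with 10% FBS, and green fluorescence was read at excitation 485 nm and emission 535 nm. Intensities were expressed as fluorescein-equivalent values.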
# [19] = molecular target: Glucocorticoid receptor (Homo sapiens) (UniProt P04150); assay: qHTS assay to identify small molecule agonists of the glucocorticoid receptor (GR) signaling pathway (AID 720691; active = well fitted activation curve with a large enough effect in the signal ratio in the repeat runs, not every such curve was filed as active; inconclusive = weak or mixed curves, or effect the other way; inactive = no such curve, though single readings can be large or run the other way; the % refers to the signal ratio; also: potency is read from the fitted curve at half-maximal effect); settings: GR-bla HeLa, beta-lactamase reporter ratio, 18 h; activation: at 62.4 µM (top of the series) unless noted
# Procedure, shortened: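 qHTS in GR-bla HeLa cells: 4 h settling at 37 C/5% CO2, 18 h compound incubation at 37 C, 2 h LiveBLAzer B/G FRET substrate at room temperature, fluorescence intensity measured.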
# [20] = molecular target: Glucocorticoid receptor (Homo sapiens) (UniProt P04150); assay: qHTS assay to identify small molecule antagonists of the glucocorticoid receptor (GR) signaling pathway (AID 720692; active = well fitted inhibition curve with a large enough effect in the signal ratio in the repeat runs, not every such curve was filed as active; inconclusive = weak or mixed curves, or effect the other way; inactive = no such curve, though single readings can be large or run the other way; the % refers to the signal ratio)
# Procedure, shortened: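 Inhibition of glucocorticoid signalling is measured in HeLa cells with a GRE-controlled beta-lactamase reporter; cells are co-treated with compound and 5 nM dexamethasone (final) for 18 h before FRET substrate readout.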
# Sequence of Glucocorticoid receptor (Homo sapiens) (P04150 whole entry, looked up): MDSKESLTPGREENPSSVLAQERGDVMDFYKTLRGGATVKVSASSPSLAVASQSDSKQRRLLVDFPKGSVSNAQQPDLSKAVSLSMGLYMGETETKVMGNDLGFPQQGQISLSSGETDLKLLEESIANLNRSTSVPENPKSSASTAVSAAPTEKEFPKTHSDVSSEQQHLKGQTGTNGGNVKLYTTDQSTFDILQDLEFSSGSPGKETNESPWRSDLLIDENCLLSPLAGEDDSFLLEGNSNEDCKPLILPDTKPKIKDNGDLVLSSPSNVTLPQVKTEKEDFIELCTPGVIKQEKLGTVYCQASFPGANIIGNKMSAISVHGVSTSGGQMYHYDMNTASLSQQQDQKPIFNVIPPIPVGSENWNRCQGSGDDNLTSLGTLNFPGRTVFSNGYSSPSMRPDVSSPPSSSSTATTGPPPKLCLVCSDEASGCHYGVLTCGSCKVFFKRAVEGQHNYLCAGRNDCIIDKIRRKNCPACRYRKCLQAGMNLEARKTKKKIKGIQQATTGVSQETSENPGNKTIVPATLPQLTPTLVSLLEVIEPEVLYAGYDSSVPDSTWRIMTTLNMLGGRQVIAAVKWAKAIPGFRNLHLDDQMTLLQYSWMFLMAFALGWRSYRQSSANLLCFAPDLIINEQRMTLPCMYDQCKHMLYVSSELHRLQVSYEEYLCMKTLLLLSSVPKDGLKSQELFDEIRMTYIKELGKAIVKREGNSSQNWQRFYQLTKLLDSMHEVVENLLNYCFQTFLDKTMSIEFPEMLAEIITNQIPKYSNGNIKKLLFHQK
smiles,measurement,setting,value
CN(C)c1ccc(CCO)cc1,Potency,[1],inactive
same,Potency,[2],inactive
same,Potency,[3],inactive
same,Potency,[4],inactive
same,Potency,[5],inactive
same,Potency,[6],inactive
same,Potency,[7],inactive
same,Potency,[8],inactive
same,outcome,[9],inactive
same,Potency,[10],inactive
same,outcome,[11],inactive
same,outcome,[12],inactive
same,Potency,[13],inactive
same,Potency,[14],inactive
same,outcome,[15],inactive
same,Potency,[16],inactive
same,outcome,[17],inactive
Nc1cc(C(=O)O)c(O)c(S(=O)(=O)O)c1,Potency,[1],inactive
same,Potency,[2],inactive
same,Potency,[3],inactive
same,Potency,[4],inactive
same,Potency,[5],inactive
same,Potency,[6],inactive
same,Potency,[7],inactive
same,Potency,[8],inactive
same,outcome,[9],inactive
same,Potency,[10],inactive
same,outcome,[12],inactive
same,outcome,[18],inactive
same,Potency,[14],inactive
same,outcome,[15],inactive
same,Potency,[16],inactive
same,outcome,[17],inactive
same,Potency,[19],inactive
CC1OC(=O)C(C)OC1=O (configuration not stated),Potency,[1],inactive
same,Potency,[2],inactive
same,Potency,[3],inactive
same,Potency,[4],inactive
same,Potency,[5],inactive
same,Potency,[6],inactive
same,Potency,[7],inactive
same,Potency,[8],inactive
same,outcome,[9],inactive
same,Potency,[10],inactive
same,outcome,[11],inactive
same,outcome,[12],inactive
same,outcome,[18],inactive
same,Potency,[13],inactive
same,Potency,[14],inactive
same,outcome,[15],inactive
same,Potency,[16],inactive
same,outcome,[17],inactive
same,Potency,[19],inactive
same,Potency,[20],inactive
C/C=C/C(=O)CC,activation,[1],-0.927% [at 18 µM]
same,activation,[2],0.488% [at 17.9 µM]
same,"activity change, negative = cytotoxicity",[3],-24.4% [at 17.9 µM]
same,"activity, negative = cytotoxicity",[4],-7.15% [at 17.9 µM]
same,"activity change, negative = cytotoxicity",[5],4.97% [at 17.9 µM]
same,"ratio activity, negative = MMP loss",[6],2.87% [at 17.9 µM]
same,"fluorescence, relative to Rose Bengal",[7],-0.234% [at 18.6 µM]
same,"fluorescence, % of fluorescein control",[8],0.0122% [at 18.6 µM]
same,"fluorescence, % of triamterene",[9],-0.166% [at 18.6 µM]
same,"fluorescence, % of fluorescent control",[10],-0.535% [at 18.6 µM]
same,"fluorescence, % of fluorescein",[11],0.0426% [at 18.6 µM]
same,"fluorescence, % of fluorescent control",[12],0.0584% [at 18.6 µM]
same,"fluorescence, % of fluorescent control",[13],-0.144% [at 18.6 µM]
same,"fluorescence, % of Rose Bengal",[14],0.0791% [at 18.6 µM]
same,"fluorescence, % of fluorescent control",[15],-0.0097% [at 18.6 µM]
same,"fluorescence, % of fluorescein control",[16],-0.0146% [at 18.6 µM]
same,"fluorescence, % of fluorescent control",[17],-0.0002% [at 18.6 µM]
same,activation,[19],-3.49% [at 15 µM]
same,Potency,[20],inactive
NCC(=O)O,Potency,[1],inactive
same,Potency,[2],inactive
same,Potency,[3],inactive
same,Potency,[4],inactive
same,Potency,[5],inactive
same,Potency,[6],inactive
same,Potency,[8],inactive
same,outcome,[9],inactive
same,Potency,[10],inactive
same,outcome,[11],inactive
same,outcome,[12],inactive
same,outcome,[18],inactive
same,Potency,[13],inactive
same,Potency,[14],inactive
same,outcome,[15],inactive
same,Potency,[16],inactive
same,Potency,[19],inactive
CCCCC(=O)OCC(=O)[C@H]1[C@H](C)C[C@H]2[C@@H]3C[C@H](F)C4=CC(=O)C=C[C@]4(C)[C@@]3(F)[C@@H](O)C[C@@]21C,Potency,[1],inactive
same,Potency,[2],inactive
same,Potency,[3],inactive
same,Potency,[4],inactive
same,Potency,[5],inactive
same,Potency,[7],inactive
same,Potency,[8],inactive
same,outcome,[9],inactive
same,Potency,[10],inactive
same,outcome,[11],inactive
same,outcome,[12],inactive
same,Potency,[13],inactive
same,Potency,[14],inactive
same,outcome,[15],inactive
same,Potency,[16],inactive
same,outcome,[17],inactive
same,Potency,[19],7.6 nM [inconclusive] (active)
